Here are results for three molecules from PubChem BioAssay (EPA / NIEHS).

Activity calls are given as the source filed them. Rule for the calls: active = hit-call score of the fitted dose curve at least 0.9, where 1 is the maximum; inactive = score below 0.9.

What all share (conditions): mRNA level, 48 h; actives raise or lower the signal
Read-out in test [1]: Insulin Like Growth Factor 1 (IGF1), IGF1 (gene 3479)
Briefly: LTEA_HepaRG_IGF1: Life Technologies and Expression Analysis (LTEA) Assay for Insulin Like Growth Factor 1 (IGF1) using HepaRG (AID 2283506). The method, boiled down: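 Differentiated human HepaRG cells were dosed for 48 h in serum-free induction medium with 0.5% DMSO, eight half-log concentrations up to 100 uM, in duplicate. IGF1 mRNA was quantified by qRT-PCR normalized to ACTB, GAPDH, POLR2A; bidirectional fitting versus DMSO.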

Read-out in test [2]: Intercellular Adhesion Molecule 1 (ICAM1), ICAM1 (gene 3383)
Briefly: LTEA_HepaRG_ICAM1: Life Technologies and Expression Analysis (LTEA) Assay for Intercellular Adhesion Molecule 1 (ICAM1) using HepaRG (AID 2283507). Summed up: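 Using the human liver line HepaRG, compounds are tested in duplicate over 48 h at concentrations up to 100 uM. Expression is determined by TaqMan qRT-PCR, normalized to endogenous controls, and analysed relative to 0.5% DMSO vehicle.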

Read-out in test [3]: Insulin-like growth factor-binding protein 1 (IGFBP1), IGFBP1 (gene 3484)
Briefly: LTEA_HepaRG_IGFBP1: Life Technologies and Expression Analysis (LTEA) Assay for Insulin-like growth factor-binding protein 1 (IGFBP1) using HepaRG (AID 2283508). Summed up: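 HepaRG, 48 h, 8 conc. (max 100 uM, half-log), duplicates, 0.5% DMSO. Readout: TaqMan qRT-PCR, ACTB/GAPDH/POLR2A normalisation. Fit: bidirectional vs DMSO.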

Read-out in test [4]: Interleukin 6 (IL6), IL6 (gene 3569)
Briefly: LTEA_HepaRG_IL6: Life Technologies and Expression Analysis (LTEA) Assay for Interleukin 6 (IL6) using HepaRG (AID 2283509). Summed up:
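Differentiated human HepaRG cells, plated 48 h then switched to serum-free induction medium, were exposed in duplicate for 48 h to eight half-log concentrations up to 100 uM in 0.5% DMSO. IL6 mRNA measured by qRT-PCR, normalized to ACTB/GAPDH/POLR2A.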

Read-out in test [5]: Interleukin 6 Receptor (IL6R), IL6R (gene 3570)
Briefly: LTEA_HepaRG_IL6R: Life Technologies and Expression Analysis (LTEA) Assay for Interleukin 6 Receptor (IL6R) using HepaRG (AID 2283510). Summed up: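 Differentiated human HepaRG cells, plated 48 h then switched to serum-free induction medium, were dosed in duplicate for 48 h at eight half-log concentrations up to 100 uM in 0.5% DMSO. IL6R mRNA quantified by qRT-PCR, normalized to ACTB/GAPDH/POLR2A; bidirectional fit versus DMSO.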

Read-out in test [6]: Potassium channel subfamily K member 1 (KCNK1), KCNK1 (gene 3775)
Briefly: LTEA_HepaRG_KCNK1: Life Technologies and Expression Analysis (LTEA) Assay for Potassium channel subfamily K member 1 (KCNK1) using HepaRG (AID 2283511). Summed up: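 Differentiated human HepaRG cells in serum-free induction medium were exposed in duplicate for 48 h to 8 half-log concentrations up to 100 uM in 0.5% DMSO. KCNK1 mRNA was measured by TaqMan qRT-PCR, normalized to ACTB, GAPDH and POLR2A, and fitted bidirectionally versus DMSO.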

Read-out in test [7]: Keratin 19 (KRT19), KRT19 (gene 3880)
Briefly: LTEA_HepaRG_KRT19: Life Technologies and Expression Analysis (LTEA) Assay for Keratin 19 (KRT19) using HepaRG (AID 2283512). The method, boiled down: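 Readout is qRT-PCR of KRT19 mRNA, normalized to ACTB, GAPDH and POLR2A, from HepaRG cells treated 48 h with eight-point half-log dilutions topping at 100 uM. Activity in either direction is scored relative to 0.5% DMSO vehicle.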

Read-out in test [8]: JUN Transcription Factor, JUN (gene 3725)
Briefly: LTEA_HepaRG_JUN: Life Technologies and Expression Analysis (LTEA) Assay for JUN Transcription Factor using HepaRG (AID 2283513). Summed up:
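Differentiated HepaRG cells were exposed to chemicals for 48 h in serum-free induction medium, 8 concentrations from 100 uM in half-log steps, 0.5% DMSO vehicle, in duplicate. JUN mRNA was quantified by TaqMan qRT-PCR, normalized to ACTB, GAPDH, POLR2A.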

Read-out in test [9]: Lipase C (LIPC), LIPC (gene 3990)
Briefly: LTEA_HepaRG_LIPC: Life Technologies and Expression Analysis (LTEA) Assay for Lipase C (LIPC) using HepaRG (AID 2283514). The method, boiled down:
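Differentiated human HepaRG cells in serum-free induction medium were exposed in duplicate for 48 h to eight concentrations (top 100 uM, half-log steps, 0.5% DMSO). LIPC mRNA was quantified by TaqMan qRT-PCR, normalized to ACTB, GAPDH and POLR2A, with bidirectional fitting versus DMSO.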

Read-out in test [10]: Lipoprotein lipase (LPL), LPL (gene 4023)
Briefly: LTEA_HepaRG_LPL: Life Technologies and Expression Analysis (LTEA) Assay for Lipoprotein lipase (LPL) using HepaRG (AID 2283515). The method, boiled down:
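Differentiated human HepaRG cells in serum-free induction medium were exposed in duplicate for 48 h to eight half-log concentrations (top 100 uM) in 0.5% DMSO. LPL mRNA was quantified by TaqMan qRT-PCR, normalized to ACTB, GAPDH and POLR2A.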

Read-out in test [11]: MicroRNA 122 (MIR122), gene 406906
Briefly: LTEA_HepaRG_MIR122: Life Technologies and Expression Analysis (LTEA) Assay for MicroRNA 122 (MIR122) using HepaRG (AID 2283516). Note: the transcript read is the microRNA miR-122. The method, boiled down: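 Differentiated human HepaRG cells were exposed 48 h in serum-free induction medium to eight half-log concentrations (top 100 uM, 0.5% DMSO). Transcript level was measured by TaqMan qRT-PCR, normalized to ACTB, GAPDH and POLR2A, and fitted bidirectionally versus DMSO.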

Read-out in test [12]: matrix metalloproteinase-10 (MMP10), MMP10 (gene 4319)
Briefly: LTEA_HepaRG_MMP10: Life Technologies and Expression Analysis (LTEA) Assay for matrix metalloproteinase-10 (MMP10) using HepaRG (AID 2283517). The method, boiled down:
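HepaRG, collagen I, ~100,000 cells/well; serum-free induction medium; 48 h exposure, duplicate, 8-pt half-log to 100 uM, 0.5% DMSO. Readout: TaqMan qRT-PCR, normalized to ACTB/GAPDH/POLR2A; bidirectional fit vs DMSO.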

Read-out in a further test: MYC, MYC (gene 4609)
Briefly: LTEA_HepaRG_MYC: Life Technologies and Expression Analysis (LTEA) Assay for MYC using HepaRG (AID 2283518). Summed up: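 Expression changes were scored by TaqMan qRT-PCR with ACTB, GAPDH and POLR2A normalization. Cultures in serum-free induction medium received duplicate 8-point concentration series, highest 100 uM, for 48 h; DMSO (0.5%) served as baseline.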

Read-out in test [13]: Paternally Expressed 10 (PEG10), PEG10 (gene 23089)
Briefly: LTEA_HepaRG_PEG10: Life Technologies and Expression Analysis (LTEA) Assay for Paternally Expressed 10 (PEG10) using HepaRG (AID 2283520). Summed up: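 Differentiated HepaRG cells, plated 48 h then switched to serum-free induction medium, were exposed in duplicate for 48 h to eight half-log concentrations topping at 100 uM in 0.5% DMSO. PEG10 mRNA was quantified by TaqMan qRT-PCR, normalised to ACTB, GAPDH and POLR2A.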

Read-out in test [14]: Nuclear factor NF-kappa-B p105 subunit (Homo sapiens) (UniProt P19838)
Briefly: LTEA_HepaRG_NFKB1: Life Technologies and Expression Analysis (LTEA) Assay for Nuclear Factor Kappa B Subunit 1 (NFKB1) using HepaRG (AID 2283521).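 For outcome: TaqMan qRT-PCR transcript normalised to ACTB GAPDH and POLR2A housekeeping genes.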 Summed up:
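HepaRG, 48 h exposure; 8-pt half-log series from 100 uM in 0.5% DMSO; duplicates. Readout: NFKB1 mRNA by qRT-PCR (Fluidigm arrays), housekeeping-normalized. Gain/loss fit vs DMSO baseline.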

Read-out in test [15]: Protein phosphatase 2A (PPP2R4), PTPA (gene 5524)
Briefly: LTEA_HepaRG_PPP2R4: Life Technologies and Expression Analysis (LTEA) Assay for Protein phosphatase 2A (PPP2R4) using HepaRG (AID 2283522). Summed up: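 Differentiated HepaRG cells in serum-free induction medium were exposed in duplicate for 48 h to eight concentrations, top 100 uM with half-log dilutions, in 0.5% DMSO. PPP2R4 mRNA was quantified by TaqMan qRT-PCR, normalized to ACTB, GAPDH and POLR2A.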

Read-out in test [16]: Phosphatase and tensin (PTEN), PTEN (gene 5728)
Briefly: LTEA_HepaRG_PTEN: Life Technologies and Expression Analysis (LTEA) Assay for Phosphatase and tensin (PTEN) using HepaRG (AID 2283523). Summed up: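 Differentiated human HepaRG cells, plated 48 h then switched to serum-free induction medium, were exposed in duplicate for 48 h to eight half-log concentrations up to 100 uM in 0.5% DMSO. PTEN mRNA measured by TaqMan qRT-PCR, normalized to ACTB/GAPDH/POLR2A, bidirectional fit versus DMSO.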

Read-out in test [17]: solute carrier (SLC22A1), SLC22A1 (gene 6580)
Briefly: LTEA_HepaRG_SLC22A1: Life Technologies and Expression Analysis (LTEA) Assay for solute carrier (SLC22A1) using HepaRG (AID 2283524). Summed up:
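Human HepaRG cells were plated 48 h, switched to serum-free induction medium, then exposed in duplicate for 48 h to 8-point half-log series from 100 uM in 0.5% DMSO. SLC22A1 mRNA measured by qRT-PCR, normalized to ACTB/GAPDH/POLR2A, fitted bidirectionally versus DMSO.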

Read-out in test [18]: Pyruvate Dehydrogenase Kinase 4 (PDK4), PDK4 (gene 5166)
Briefly: LTEA_HepaRG_PDK4: Life Technologies and Expression Analysis (LTEA) Assay for Pyruvate Dehydrogenase Kinase 4 (PDK4) using HepaRG (AID 2283525). Summed up:
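Differentiated human HepaRG cells, pre-cultured 48 h, were exposed in duplicate for 48 h in serum-free induction medium to eight half-log concentrations up to 100 uM in 0.5% DMSO. PDK4 mRNA was quantified by qRT-PCR, normalized to ACTB, GAPDH and POLR2A, bidirectional fitting versus DMSO.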

Read-out in test [19]: matrix metalloproteinase-3 (MMP3), MMP3 (gene 4314)
Briefly: LTEA_HepaRG_MMP3: Life Technologies and Expression Analysis (LTEA) Assay for matrix metalloproteinase-3 (MMP3) using HepaRG (AID 2283519). The method, boiled down: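 Differentiated human HepaRG cells, plated 48 h on collagen I, were exposed in duplicate for 48 h in serum-free induction medium to eight half-log concentrations up to 100 uM in 0.5% DMSO. MMP3 mRNA was quantified by TaqMan qRT-PCR, normalised to ACTB, GAPDH and POLR2A.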

Nuclear factor NF-kappa-B p105 subunit (Homo sapiens), sequence (P19838 whole entry, looked up): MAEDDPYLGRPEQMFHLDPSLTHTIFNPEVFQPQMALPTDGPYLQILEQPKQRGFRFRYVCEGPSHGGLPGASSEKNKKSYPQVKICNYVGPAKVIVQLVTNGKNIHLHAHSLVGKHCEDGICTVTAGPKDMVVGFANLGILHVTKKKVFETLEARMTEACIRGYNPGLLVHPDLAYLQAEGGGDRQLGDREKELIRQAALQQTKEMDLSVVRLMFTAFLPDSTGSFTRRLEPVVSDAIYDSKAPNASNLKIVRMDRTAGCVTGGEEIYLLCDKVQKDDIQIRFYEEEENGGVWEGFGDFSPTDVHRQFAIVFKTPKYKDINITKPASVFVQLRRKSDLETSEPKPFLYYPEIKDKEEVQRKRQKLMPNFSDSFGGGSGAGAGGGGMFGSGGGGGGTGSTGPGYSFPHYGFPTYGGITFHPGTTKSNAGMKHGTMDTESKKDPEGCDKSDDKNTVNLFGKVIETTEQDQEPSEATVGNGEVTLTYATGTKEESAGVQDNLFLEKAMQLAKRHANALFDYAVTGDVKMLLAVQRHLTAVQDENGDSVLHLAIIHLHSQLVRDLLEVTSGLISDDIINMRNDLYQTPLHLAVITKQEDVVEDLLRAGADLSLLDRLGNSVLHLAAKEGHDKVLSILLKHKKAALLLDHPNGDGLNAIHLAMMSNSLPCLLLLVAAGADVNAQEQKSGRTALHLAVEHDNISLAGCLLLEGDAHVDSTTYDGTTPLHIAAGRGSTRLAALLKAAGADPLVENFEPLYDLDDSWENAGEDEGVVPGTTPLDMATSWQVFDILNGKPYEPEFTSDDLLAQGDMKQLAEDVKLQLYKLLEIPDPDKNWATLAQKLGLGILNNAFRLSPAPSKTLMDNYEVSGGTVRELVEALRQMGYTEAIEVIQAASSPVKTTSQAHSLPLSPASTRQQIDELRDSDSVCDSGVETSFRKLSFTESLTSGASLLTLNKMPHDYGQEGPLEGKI

As for `Nc1ccc(S(=O)(=O)c2ccc(N)cc2)cc1`, the call in [1], in [2], in test [3], in [4], in [5] and in test [6] was inactive. For the same molecule, the result in test [7], in test [8], in [9], in [10], in test [11] and in [12] was inactive. For the same molecule, the outcome was “inactive” in the test with MYC, MYC (gene 4609); “inactive” in [13]; “inactive” in test [15]; “inactive” in test [16]; “inactive” in [17]; “inactive” in test [18]. In addition, the half-maximal activity concentration (AC50) in test [14] was 353 nM (active).
As for `CC=Cc1ccc(O)c(OC)c1`, the molecule was classed as inactive in test [1], in [2], in test [3], in [4], in test [5] and in test [7]. In addition, the outcome in [8] was “inactive”; in test [9], “inactive”; in test [10], “inactive”; in [11], “inactive”; in [12] it was “inactive”; with MYC, MYC (gene 4609) it was “inactive”. Further, the outcome in test [19], in test [13], in test [15], in test [16], in test [17] and in test [18] was inactive.
With `CCCCCC(=O)O`, the result in test [1], in [2], in test [3], in [4], in test [5] and in [6] was inactive. Further, the molecule was classed as inactive in test [7], in test [8], in test [9], in test [10], in [11] and in [12]. The outcome in the test with MYC, MYC (gene 4609) is “inactive”; in test [13], “inactive”; in [14], “inactive”; in test [15], “inactive”; in test [16], “inactive”; in test [17] it was “inactive”. In addition, the result in test [18] was inactive.
